Only some compounds are listed: those with a hit (about 0.88% of all), similar ones and a draw of the others.
pAkt inh: HTS Assay for Inhibitors of Akt Phophorylation: Primary Screen; Neuro2A IGF-stimulated pAkt S473 HTRF, 20 min; active compounds read low; activity change, % for hits at 50 µM; AID 651550, 2012; 360,000 tested, 0.32% active; in the data active = activity change below about -80%; inconclusive = mostly about -51% to -80%; also: % is scaled to controls: 0 for no effect and ±100 for the full control effect
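Neuro2A cells (4,500/well, DMEM with 0.5% FBS) were treated with compound at a single 50 µM final concentration, stimulated with 6 nM IGF for 20 min at 37 °C, and lysed. Phospho-Akt Ser473 was read by HTRF as 665/615 ratio ×10^4.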
RGS4 inh: Inhibitors of Regulator of G Protein Signaling (RGS) 4: qHTS. Regulator of G-protein signaling 4 (Homo sapiens), P49798. Transcreener GDP fluorescence polarization, RGS4-accelerated GTP hydrolysis. 390,000 tested, 0.039% active. Potency, µM (doses to about 114 µM), inactives show at the highest dose activity change, negative = inhibition, actives largely listed as inhibitors. AID 504845, 2011; also: potency is read from the fitted curve at half-maximal effect; % is scaled to controls: 0 for no effect and ±100 for the full control effect; nearly all actives have a fitted effect of over 75% in size
Target sequence (P49798 whole entry, looked up): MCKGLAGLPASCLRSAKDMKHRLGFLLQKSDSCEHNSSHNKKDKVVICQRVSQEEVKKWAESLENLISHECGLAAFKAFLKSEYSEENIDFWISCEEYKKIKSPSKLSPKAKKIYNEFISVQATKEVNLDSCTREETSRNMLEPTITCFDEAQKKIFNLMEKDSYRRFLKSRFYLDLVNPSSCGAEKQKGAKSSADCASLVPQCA
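MLSMR compounds (23 nl, pin-transferred) preincubated 10 min at room temperature with a 500nM (2x) first reagent, then RGS4 at 900nM (2x) plus Transcreener GDP mix added; fluorescence polarization (620/688 nm) read before and after 90 min at 30 °C.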
GRP78 ERSR act: qHTS for Inducers of the Endoplasmic Reticulum Stress Response (ERSR) in Human Glioma: qHTS. U87-MG GRP78 promoter luciferase reporter, 16 h. 420,000 tested, 0.02% active. Potency, µM, for inactives: at the highest dose activation, actives largely listed as activators; also: potency is read from the fitted curve at half-maximal effect; series mostly up to about 76 µM; % of control where 0% means no effect; nearly all actives have a fitted effect of over 35% in size
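Stably transfected U87-MG human glioma cells carrying a GRP78-based luminescent sensor were seeded at 1000 cells/well, pin-dosed with compounds and incubated 16 h. Luciferase reagent was then added, and end-point luminescence was read after 10 min at room temperature.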
Six1-Eya2 inh: qHTS Assay for Inhibitors of the Six1/Eya2 Interaction | AlphaScreen GST-Six1/His-Eya2 binding, biochemical; active compounds read low | activity change, % (concentration not given with the values) | 360,000 tested, 0.56% active | Homeobox protein SIX1 (Homo sapiens) + Protein phosphatase EYA2 (Homo sapiens), …; in the data active = activity change below about -65%; inconclusive = mostly about -30% to -63%; also: % is scaled to controls: 0 for no effect and ±100 for the full control effect
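AlphaScreen with GST-Six1 and His-Eya2 (5X mix: 250 nM and 500 nM), glutathione donor and nickel acceptor beads; buffer 50 mM Tris pH 8.0, 300 mM NaCl, 1 mM TCEP; 1 h at 37 C in the dark.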
CtBP-E1A inh: qHTS Assay for Inhibitors of the CtBP/E1A Interaction. CtBP / adenovirus E1A interaction (AlphaScreen). activity change, % (test concentration not listed). 340,000 tested, 0.49% active. AlphaScreen GST-E1A/His-CtBP binding, 1536-well; active compounds read low; in the data active = activity change below about -65%; inconclusive = mostly about -30% to -63%; also: % is scaled to controls: 0 for no effect and ±100 for the full control effect
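In 5 uL wells, 23 nL compound meets equimolar GST-E1A and His-CtBP (5X stock 125 nM each) for 2 h, 37 °C. Beads (5X, 50 ug/mL) then 1 h, 37 °C, dark.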
The depositor's hits bear a star; i = inactive; u = inconclusive; x = no result shown; [ ] = remark or other dose. Unless noted, calls follow the shape of the dose curve; as a rule, active = well fitted curve in the direction sought with a large enough effect; inconclusive = small, poorly fitted or top-dose-only effect, or another doubt; inactive = no such curve, though single readings can be large; an effect the other way counts as inactive or inconclusive.

SMILES	pAkt inh	RGS4 inh	GRP78 ERSR act	Six1-Eya2 inh	CtBP-E1A inh
Cc1cc(C)n(CCC(=O)N/N=C/c2ccc(O)cc2O)n1	i	3%	-5%	-86*	-69*
Cc1cccc(CNC(=O)c2cnn(-c3nccc(-c4cccs4)n3)c2C(C)C)n1	x	x	-3%	x	x
OCCNc1nc(Nc2ccc(Br)cc2)nc2ccccc12	i	-47%	u	-1	-7
O=C(NCc1ccc(F)cc1)c1ccc(NC(=O)C2CCCO2)cc1 (stereo not given)	i	5%	-3%	4	-4
CCOC(=O)Cn1cccc1-c1nc(-c2ccc(OC)cc2)c(-c2ccc(OC)cc2)s1	x	x	-2%	x	x
COc1ccccc1CNC(=O)CSc1ccc(-c2ccccn2)nn1	i	0%	-2%	-67*	x
CCc1ccc(-c2cc(C)no2)cc1S(=O)(=O)N1CCN(c2ccccc2OC)CC1	i	-6%	-6%	u	-79*
O=C(N/N=C/c1cc(Br)c(O)c(Br)c1O)c1cccnc1	i	-2%	-3%	-91*	x
CC(=O)/C(=N\Nc1ccccc1Cl)Sc1cccc2cccnc12	i	2%	2%	-89*	-92*
COc1ccc(OC(=O)/C=C/c2ccc([N+](=O)[O-])cc2)cc1	i	3%[56.9 µM]	0%	-20	-87*
CC(C)NC(=O)[C@@H]1C[C@@H](Sc2ccccn2)CN1C1CCN(C)CC1	x	x	-3%	x	x
COc1cc(NC(=O)c2cccs2)c(OC)cc1NC(=O)CCC(=O)Nc1ccc(C)cc1	i	-2%	-8%	u	u
Oc1ccc(N=Nc2ccc3c(c2)OCCO3)c2cccnc12	i	u	-11%	-77*	-84*
Cn1ncc(Br)c1C(=O)Nc1c(F)c(F)cc(F)c1F	i	-35%	2%	-1	2
O=[N+]([O-])c1cc(F)cc(F)c1Nc1ccc(F)cc1	i	16%	-1%	u	-67*
Cc1cc(C)c2c(n1)NCCC2	x	x	-2%	x	x
CCOC(=O)c1cccc(NC(=O)c2cnc3ccccc3n2)c1	-96%*	-21%	-8%	-9	-7
CCCc1cc(C(=O)N/N=C/c2ccc(CC)s2)c2ccccc2n1	-118%*	u	-4%	11	13
COc1ccc(C(=O)NCC2(c3ccccc3)CCCC2)c(OC)c1	i	0%	-6%	-2	4
O=C(CN1C2CCC1CC(NC(=O)Nc1ccccc1)C2)NCc1ccco1 (stereo not given)	-107%*	18%	1%	2	-4
CCCCCCCCCC[n+]1ccc(/C=C/c2c(C)[nH]c3ccccc23)c2ccccc21	x	x	-12%	x	x
O=C(CSc1nnc(-c2cccnc2)o1)Nc1ccc(F)cc1	i	x	-3%	1	2
C/C(=N\NC(=O)c1ccc(Br)cc1)c1ccccc1	-111%*	-8%	-4%	22	0
CC(C)C(=O)Nc1cccc(C(=O)Nc2ccccc2C(=O)O)c1	-114%*	0%	-2%	-1	-3
COCC(=O)Nc1cc(C(=O)N2CCCOc3c(cccc3OC)C2)c2c(c1)nc(C1CCC1)n2C	x	x	0%	x	x
N#C/C(=C\c1ccc(Cl)cc1)c1nc2ncccc2[nH]1	-105%*	10%	12%	-17	u
CCc1cc2c(CN3CCN(CCO)CC3)cc(=O)oc2cc1O	-106%*	-4%	2%	0	0
